A selection: hits, their analogues and other compounds. The true share with any hit is near 15%.
TDP1 cell CPT: growth inhibition of DT40 Tdp1-/-;hTDP1 cells with camptothecin (screen for TDP1 inhibitors); chicken DT40 Tdp1-/-;hTDP1 cells + 20 nM CPT, ATP luminescence, 48 h; 12% of 420,000 active; Potency, µM (top dose mostly 46.2 µM), without a hit: top-dose activity change, negative = growth inhibition, hits mostly inhibitors; further: nearly all actives have a fitted effect of over 55% in size
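Cell growth measured by CellTiter-Glo luminescence after a minimum 48 h, 37 C compound exposure with 20 nM CPT in Tdp1-knockout DT40 cells stably expressing hTDP1, seeded 400/well; qHTS titration format.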
RORgamma inh: inhibitors of mouse ROR gamma transcriptional activity. P51450. Drosophila S2 Gal4-RORgamma UAS-luciferase reporter, 20 h. Potency, µM (top dose mostly 53.6 µM), for inactives: top-dose activity change, negative = inhibition, actives largely listed as inhibitors. 5.4% of 310,000 active. AID 2551; further: nearly all actives have a fitted effect of over 60% in size
Target sequence (P51450 whole entry, looked up, the tested form may be a part): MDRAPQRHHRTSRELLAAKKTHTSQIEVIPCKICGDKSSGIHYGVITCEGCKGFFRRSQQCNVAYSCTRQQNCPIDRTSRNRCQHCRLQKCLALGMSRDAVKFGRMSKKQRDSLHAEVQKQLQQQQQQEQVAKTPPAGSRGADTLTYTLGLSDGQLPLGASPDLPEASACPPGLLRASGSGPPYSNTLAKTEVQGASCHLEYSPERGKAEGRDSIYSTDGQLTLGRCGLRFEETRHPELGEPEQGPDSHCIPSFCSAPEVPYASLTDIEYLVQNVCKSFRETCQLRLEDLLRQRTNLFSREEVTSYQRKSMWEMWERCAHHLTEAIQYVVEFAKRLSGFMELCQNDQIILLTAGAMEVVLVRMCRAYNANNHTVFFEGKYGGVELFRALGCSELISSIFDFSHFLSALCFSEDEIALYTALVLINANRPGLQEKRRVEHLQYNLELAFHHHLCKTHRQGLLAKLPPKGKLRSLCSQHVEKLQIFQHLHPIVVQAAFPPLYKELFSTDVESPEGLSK
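Drosophila Schneider cells stably carrying a metallothionein-driven Gal4 DBD–ROR gamma fusion and a UAS-Photinus luciferase reporter were exposed to compound for 1 hr, then induced with copper sulfate (700 uM final) for 20 hr at ambient temperature before luminescence reading.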
ELG1 repair inh: blocks ELG1-dependent DNA repair in HEK293T cells; HEK293T ELG1-luciferase reporter, luminescence, 16 h; DNA damage induced by 5-fluorouridine; Potency, µM (doses to about 46.1 µM), without a hit: at the highest dose activity change, negative = inhibition, actives largely listed as inhibitors; 2.3% of 330,000 active; AID 504467; further: nearly all actives have a fitted effect of over 55% in size
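Step one: seed 2,000 cells per well. Step two: pin-transfer compound or DMSO alongside 5-fluorouridine. Step three: incubate 16 hr, 37 °C, 5% CO2. Step four: add ONE-Glo, wait 30 min, read luminescence.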
TDP1 cell noCPT: qHTS for Inhibitors of human tyrosyl-DNA phosphodiesterase 1 (TDP1): qHTS in cells in absence of CPT | DT40 Tdp1-/- hTDP1 cells, no CPT, ATP luminescence, 48 h | Potency, µM (doses to about 46.2 µM), without a hit: top-dose activity change, negative = growth inhibition, most hits filed as inhibitors | 15% of 420,000 active; further: nearly all actives have a fitted effect of over 55% in size
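Growth kinetics read by CellTiter-Glo luminescence after ≥48 hr at 37 °C. Cells: DT40 Tdp1-/- stably carrying human TDP1, 400 per well, compound exposure in the absence of CPT (DMSO vehicle).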
VP16 counter: counter-screen for ROR gamma inhibitors: Gal4-VP16 reporter. Drosophila S2 Gal4-VP16 UAS-luciferase, luminescence, 20 h. 3.5% of 310,000 active. Potency, µM (doses to about 53.6 µM), for the others: at the top dose activity, negative = inhibition, most hits filed as inhibitors;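 further: Gal4-VP16 expression switched on by copper sulfate through the metallothionein promoter; nearly all actives have a fitted effect of over 50% in size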
ALOX12 inh: blocks human arachidonate 12S-lipoxygenase; purified 12hLO, xylenol orange hydroperoxide absorbance; Potency, µM (top dose mostly 108 µM), without a hit: at the top dose activity change, negative = inhibition, hits mostly inhibitors; 1.1% of 580,000 active; AID 1671190
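Purified human 12hLO at 150 nM in 25 mM Hepes, 0.01% Triton X-100, pH 7.0, preincubated 15 min at room temperature with compound. Reaction started with 40 uM arachidonic acid, 30 min at room temperature. Hydroperoxide measured by Fe-xylenol orange, 573/405 nm absorbance ratio.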
Starred values were filed as active, the others as inactive; ? = inconclusive; · = no result shown; [ ] = another dose, or the depositor's remark. The call rests on the fitted dose curve; in most records, active means well fitted curve in the direction sought with a large enough effect; inconclusive means small, poorly fitted or top-dose-only effect, or another doubt; inactive means no such curve, though single readings can be large; an effect the other way counts as inactive or inconclusive. On the % scale 0 is the no-effect control and ±100 the full control effect; potency means the concentration at half of the fitted maximal effect.

SMILES	TDP1 cell CPT	RORgamma inh	ELG1 repair inh	TDP1 cell noCPT	VP16 counter	ALOX12 inh
O=C(Cc1c(F)cccc1Cl)NCc1cccc(C(=O)Nc2ccccc2)c1	·	·	·	·	·	37%
O=C1C(=C(c2ccccc2)c2ccccc2)Nc2ccccc21	13µM*	13%	?	15µM*	14%	136%
CCOC(=O)CC(=O)CSc1nc(-c2cccnc2)ccc1C#N	?	-4%	?	3.5µM*	4%	2%[57.4 µM]
O=C(CCS(=O)(=O)c1ccc(Cl)cc1)N1CCN(c2ccc(F)cc2)CC1	15µM*	·	-11%	18µM*	·	-29%
O=S(=O)(c1ccc(Cl)cc1)c1nc(-c2cccs2)oc1N1CCCCC1	?	·	·	16µM*	·	-22%
CCN(CC)S(=O)(=O)c1ccc(C(=O)NCCc2cc3c(OC)ccc(OC)c3[nH]c2=O)cc1	?	4%	?	16µM*	-10%	-4%
COc1ccc(N2C(=O)CC(c3cc(OC)c(OC)c(OC)c3)CC2=O)cc1	15µM*	-23%	?	13µM*	-8%	0%
CCOCCCNC(=O)/C(C#N)=C/c1ccc(C(=O)OC)cc1	?	-14%	11%	-19%	6%	-9%
O=C(c1cccnc1OC1CCN(S(=O)(=O)c2ccccc2)C1)N1CCCCC1 (stereo not drawn)	·	·	·	·	·	27%
COc1ccc([C@H]2CC(=O)C=C(c3ccc(F)cc3OCc3ccccc3)C2)cc1	?	·	?	?	·	-31%
O=C(Nc1ccc2c(c1)OCCO2)c1ccc2ccccc2n1	-27%	-15%	?	?	-28%	-3%
COc1ccc(Oc2ncc3nc(C)c(=O)n(Cc4ccc(F)cc4)c3n2)cc1	?	?	·	21µM*	3%	?
Cc1c(Cl)cccc1NC(=O)CC(Cc1ccccc1)C(=O)O (stereo not drawn)	3%	3%	13%	-22%	3%	14%
COC(=O)c1ccc(N2C(c3cc(OC)cc(OC)c3)=Cc3ccc(-c4ccc(C(N)=O)cc4)cc3C2CC(=O)C2CC2)cc1 (stereo not drawn)	?	·	·	18µM*	·	-5%
Cc1ccsc1C(=O)Nc1nc2ccccc2[nH]1	?	2µM*	?	?	7.1µM*	15%
Nc1ccc2nc(-c3ccccc3)c(-c3ccccc3)nc2c1	?	-29%	-2%	21µM*	-5%	-22%
CC(C)C(NC(=O)C(c1ccccc1)c1ccccc1)C(=O)O (stereo not drawn)	·	·	·	·	·	12%
CC(NC1=CC(=O)c2cccnc2C1=O)C(O)c1ccccc1 (stereo not drawn)	1.5µM*	·	·	3.3µM*	·	?
CCc1ccc(C(=O)N2CCN(C(=O)c3nnn4c3COC(c3ccc(C)cc3)C4)CC2)cc1 (stereo not drawn)	·	·	·	·	·	13%
CC1=Nc2ccccc2N=C(NC(=O)CSC(=S)N2CCN(C)CC2)C1c1ccccc1 (stereo not drawn)	?	12%	-11%	16µM*	16%	425%
COc1ccc(CC(=O)Nc2cccc(-c3ccc4nncn4n3)c2)cc1OC	?	41%	7.3µM*	15µM*	-1%	-1%
NNC(=S)Nc1c(Br)cc(F)cc1Br	-5%	6.3µM*	-15%	-16%	?	-17%
CN(C)S(=O)(=O)c1ccc2oc(SCC(=O)c3c(N)n(C4CC4)c(=O)[nH]c3=O)nc2c1	-8%	·	?	4.1µM*	·	2%
CCCNC(=O)[C@@H]1CCCN1[C@@H](C(=O)NC)c1ccc(OC)cc1	·	·	·	·	·	10µM*
CN(Cc1ccccc1)S(=O)(=O)c1cn(C)c(=O)n(C)c1=O	·	·	·	·	·	6%
SMILES	TDP1 cell CPT	RORgamma inh	ELG1 repair inh	TDP1 cell noCPT	VP16 counter	ALOX12 inh
CC(C)N1C(=O)C2(CCCC2)C1C(=O)N1CCN(C2CCCCC2)CC1 (stereo not drawn)	·	·	·	·	·	20%
CC(=O)N1c2ccccc2N=C(c2ccc(C(F)(F)F)cc2)C1C(=O)NC(C)C (stereo not drawn)	21µM*	·	·	23µM*	·	1%
O=[S+]([O-])(c1cccc(C(F)(F)F)c1)N1CCn2c(nnc2-c2ccncc2)C1	·	·	·	·	·	7%[6.33 µM]
Cc1cc(C)n(-c2nnc(C)n2/N=C/c2ccccc2OCc2ccccc2Cl)n1	?	19%	-35%	21µM*	-5%	160%
Cc1ccc(NC(=O)CN2CCCC2c2ccc(F)cc2)cc1 (stereo not drawn)	·	·	·	·	·	6%
Cc1ccc(NC(=O)Cn2cc(C(=O)c3ccco3)c3ccccc32)cc1C	?	·	·	18µM*	·	-18%
Cc1ccc(/C(=N/O)c2ccc(O)cc2O)cc1	·	·	·	·	·	-21%
COc1ccc(Cn2c(SCc3ccc(C(=O)NCc4ccc(C)cc4)cc3)nc3cccnc32)cc1	?	·	·	?	·	-2%
Cc1cccc(C)c1NC(=O)COC(=O)c1c2c(nc3ccccc13)/C(=C\c1ccc3c(c1)OCO3)CCC2	?	23%	?	18µM*	1%	-13%
CC(C)N(Cc1ccccc1)C(=S)NC1CCCCC1	-6%	13µM*	-6%	?	?	-18%
COc1ccccc1NS(=O)(=O)c1ccc(N/N=C/c2c(C)nn(-c3ccccc3)c2N2CCCC2)c([N+](=O)[O-])c1	?	-7%	-2%	6.5µM*	-19%	-5%
CN(C)CCN(CC1CCCCC1)C(=O)Nc1ccc(F)cc1	·	·	·	·	·	-1%
CCc1cccc(C)c1NC(=O)CCCSc1nc2ccccc2s1	18µM*	12%	?	16µM*	-2%	-13%
COc1ccc(/C=C/C(=O)Nc2cc(C)nn2-c2nc3ccccc3n2Cc2cccc([N+](=O)[O-])c2)cc1	-24%	2%	?	-6%	-2%	-2%
CN1CCN(c2oc(COc3ccccc3F)nc2C#N)CC1	·	·	·	·	·	38%
COc1ccc(CNC(=O)c2ccc(CS(=O)(=O)Cc3ccccc3F)o2)cc1	?	15%	?	16µM*	30%	10%
CCOC(=O)N1CCN(Cc2nc3cc(NC(=O)c4cccs4)ccc3n2C)CC1	?	24%	1%	-28%	5%	15%
